# VACV Venus inh: inhibitors of vaccinia virus (Venus reporter) | Vaccinia virus Venus reporter expression, fluorescence | Potency, µM (titrated, usually from 36.5 µM), inactives show top-dose activity change, negative = inhibition, hits mostly inhibitors | 330,000 compounds, 0.46% hits | AID 720580; calls by dose curve; tested in A549 cells; also: nearly all actives have a fitted effect of over 30% in size
# Marburg entry inh: Marburg virus entry inhibition. AID 540276. Marburg virus pseudotyped entry inhibition, cell reporter. Potency, µM (highest dose often 37.8 µM), for the others: at the top dose activity change, negative = inhibition, usual class: inhibitors. 300,000 compounds, 1.8% hits; calls by dose curve; tested in HEK293 cells
# HCV inh: HCV inhibition | Potency, µM (doses to about 41.8 µM), without a hit: top-dose activity change, negative = inhibition, most hits filed as inhibitors | AID 651820 | 340,000 compounds, 3.4% hits | Huh7.5.1 HCVcc-Cre infection, luciferase reporter, 44 h; active = well fitted inhibition curve with a large enough effect; inconclusive = small, poorly fitted or top-dose-only effect, or another doubt; inactive = no such curve, though single readings can be large or run the other way
#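 Infectious HCV cell culture screen: compound-treated cells (1,000/well, pre-plated 4 h) are infected with HCVcc-Cre at roughly 0.5 moi and grown 44 h. Infection is quantified by luciferase signal after 15 min substrate incubation at room temperature.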
# FMDV antiviral: blocks foot and mouth disease virus | FMDV antiviral cell-based qHTS | Potency, µM (highest dose often 57.9 µM), for the others: at the top dose activity change, negative = inhibition, usual class: inhibitors | 410,000 compounds, 1.2% hits | AID 1159524; calls by dose curve; tested in HEK293T cells; also: read-out not given here; nearly all actives have a fitted effect of over 45% in size
# VACV mCherry inh: inhibitors of vaccinia virus infection (mCherry reporter signal); Vaccinia virus mCherry reporter infection, fluorescence; Potency, µM (titrated, usually from 36.5 µM), for inactives: at the top dose activity change, negative = inhibition, most hits filed as inhibitors; 310,000 compounds, 0.63% hits; calls by dose curve; tested in A549 cells; also: nearly all actives have a fitted effect of over 35% in size
# Lassa entry inh: blocks Lassa virus binding to or entry into cells | Lassa virus pseudotype entry inhibition, cell reporter | Potency, µM (series often up to 37.9 µM), inactives show at the highest dose activity change, negative = inhibition, most hits filed as inhibitors | 300,000 compounds, 1.2% hits; calls by dose curve; tested in HEK293 cells; also: nearly all actives have a fitted effect of over 50% in size
# Numbers without * were called inactive; i = inactive; ? = inconclusive; . = no result given; ! = a repeat was not active; [ ] = dose if it differs, or a comment. This is a sample that favours compounds with a hit; in the whole collection about 5.3% have one here. % is scaled to controls: 0 for no effect and ±100 for the full control effect; potency is read from the fitted curve at half-maximal effect.
SMILES,VACV Venus inh,Marburg entry inh,HCV inh,FMDV antiviral,VACV mCherry inh,Lassa entry inh
COc1cccc(N2CCN(C(=O)C3CCCN(S(=O)(=O)c4ccc(Br)s4)C3)CC2)c1 (configuration not stated),-16%,?,.,18µM*,-27%,?
O=C(/C=C/c1ccc(OCCCF)cc1)Nc1ccnc(-c2ccncc2)n1,-17%,?,?,22µM*,-12%,-10%
CCCn1c(/C=N/Nc2nc3ccccc3[nH]2)nc2ccccc21,?,?,?,?,10µM*,13µM*
C[C@@H](NC(=O)c1[nH]cnc1C(=O)Nc1ccon1)c1ccccc1,?,.,-4%,-23%,-18%,.
CCc1cc(Cl)c(OC)c(C(=O)NC[C@@H]2CCCN2CC)c1O,-19%,.,5µM*,-22%,-4%,.
O=C(CCc1cn(Cc2ccccc2F)c2ccccc12)NCc1ccc(Cl)cc1,-11%,.,.,10µM*,-12%,-2%[46.1 µM]
CC1(Cc2cccc(F)c2)C(=O)Nc2ccc(-c3cccnc3)cc21 (configuration not stated),?,.,.,-9%,i,.
O=C(Oc1c(CN2CCOCC2)cc(Cl)c2cccnc12)c1ccccc1Cl,5.6µM*,?,?,-19%,3.5µM*,?
Cc1ccc(-c2nn(-c3ccccc3)cc2C(=O)Nc2cccc(S(=O)(=O)NC3=NCCC3)c2)cc1,?,.,.,68%,0%,.
Cc1ccc(N(C)S(=O)(=O)c2cccc(C(=O)NC3CC(C)(C)NC(C)(C)C3)c2)cc1,-23%,?,?,0%,?,-3%
CN1C2CCC1CC(OC(c1ccccc1)c1ccccc1N)C2 (configuration not stated),-4%,18µM*,?,-21%,-5%,?
COc1ccc(N2CCN(C(=O)Cc3ccc(Cl)cc3)CC2)cc1,-15%,5%,-27%,-18%,-30%,?
Cc1cc(N2CCCCC2)nc(NCc2ccccc2)n1,?,3.2µM*,?,32µM*,?,?
CCOC(=O)c1noc2ncnc(N3CCN(c4ccccc4OC)CC3)c12,-10%,.,.,-25%,-14%,6%[46.1 µM]
CCCC[C@H](CN[C@@H](CNC)[C@H](C)CC)NCCC12CCC(CC1)C2,22µM*,.,?,-2%,22µM*,.
O=C(c1ccco1)N1CCN(c2ncnc3scc(-c4ccccc4)c23)CC1,-18%,-11%[46.1 µM],?,?,-8%,-20%
C/C=C(\C)C(=O)NCCN1C2=NC[C@H](Cc3ccccc3)N2C[C@@H]1Cc1ccc(OC)cc1,-13%,.,12%,-11%,-32%,.
CCOc1ccc(NC(=O)Cn2c(=O)n(-c3cccc(OC)c3)c(=O)c3c4c(sc32)CCCC4)cc1,-6%,2%[46.1 µM],.,1%,-7%,3%[46.1 µM]
COc1cc2c(cc1NC(=O)CSc1ccccc1)oc1ccccc12,.,3%,?,73%,.,1%
CNC(=S)N/N=C/c1cn(CCOc2cccc(OC)c2)c2ccccc12,?,?,10µM*,-5%,4µM*,?
O=C(CCc1nnc2n(Cc3ccc(F)cc3)c(=O)c3ccccc3n12)N1CCN(c2ccccn2)CC1,.,.,14µM*,?,.,.
COc1cccc(C(=O)NCc2cn3cccc(C)c3n2)c1,-4%,-9%[46.1 µM],.,-16%,-8%,-4%[46.1 µM]
CCC(=O)NCc1nc(-c2cccc(NC(=O)c3ccc(C)s3)c2)oc1C,-19%,.,.,13%,-16%,.
CC(C)(C)C(=O)Nc1cc2nn(-c3ccccc3)nc2cc1Cl,-7%,0.41µM*,13%,50µM*,-10%,1.5µM*
COc1ccc2c(c1)C(=NNc1ccc(C(=O)O)cc1)c1cc(OC)ccc1-2,?,.,14µM*,-17%,?,.
SMILES,VACV Venus inh,Marburg entry inh,HCV inh,FMDV antiviral,VACV mCherry inh,Lassa entry inh
O=C(NCc1ccccn1)c1cnn(-c2nccc(-c3ccccc3F)n2)c1C1CC1,-3%,.,.,14%,-19%,.
Cc1ccccc1/C=c1\s/c(=C\C(=O)C(C)(C)C)[nH]c1=O,?,?,11µM*,?,.,?
COc1cc2nc(N3CCCCC3)nc(NC3CC3)c2cc1OC,-20%,.,.,.,-4%,.
Cc1oc2ncn(C)c(=O)c2c1C(=O)NCc1ccccc1,-3%,.,.,14%,-14%,-4%[46.1 µM]
Cc1cccc(Nc2nc(Nc3cccc(C)c3)nc(N3CCOCC3)n2)c1,-6%[7.34 µM],?,.,-21%,-2%[7.34 µM],?
Cc1ccc(S(=O)(=O)N2CCCCC2)cc1,.,.,6%,-15%,.,.
Cc1cc(-c2ccc(S(=O)(=O)Nc3cc(Cl)ccc3C)s2)on1,-10%,.,.,12%,-5%,-10%[46.1 µM]
Cc1nc2ccc(NS(=O)(=O)c3cccc([N+](=O)[O-])c3)cc2s1,0%,?,11µM*,-8%,-12%,-1%[46.1 µM]
CC(C)CCNC(=O)/C=C/c1ccc(Br)cc1,-7%,?,-2%,20%,-16%,1.6µM*
Cc1cccc(CN2[C@@H](C)[C@H](c3ccccc3)Oc3cc(Br)ccc3S2(=O)=O)c1,.,.,.,.,.,1%[46.1 µM]
CCOc1ccccc1CNS(=O)(=O)c1cc(-c2onc(C)c2C)ccc1OC,-13%,.,.,54%,-15%,-15%[46.1 µM]
O=c1c2c3c(sc2n(CCN2CCCC2)c(=O)n1Cc1ccco1)CCCCC3,.,?,10µM*,-4%,.,?
O=C(CNc1ccc(C(F)(F)F)cc1)Nc1cccc(S(=O)(=O)N2CCCC2)c1,.,.,?,-7%,.,.
COc1ccc2nc(C)cc(N3CCN(S(=O)(=O)c4ccccc4F)CC3)c2c1,.,.,7.1µM*,?,.,.
COC(=O)C1=C(C)N(Cc2ccccc2)C(=NCc2cc(OC)c(OC)c(OC)c2)NC1c1cccc(F)c1 (configuration not stated),.,-17%[14.2 µM],.,.,.,?
CCNc1ccc(Br)cc(C(=O)/C=C/c2ccccc2Cl)c1=O,.,16µM*,13µM*,?,.,?
COC(=O)C1C=CC(OC2OC(COC(C)=O)C(OC(C)=O)C(OC(C)=O)C2OC(C)=O)n2c(=O)n(-c3ccccc3)c(=O)n21 (configuration not stated),?,?,10µM*,25µM*,10µM*,?
Cn1cccc1-c1cc2n(n1)CCC(=O)N2CC(=O)Nc1ccc(F)cc1Cl,-3%,.,.,17%,-12%,-5%[46.1 µM]
Clc1ccc2c(c1)C(N1CCNCC1)=Nc1ccccc1O2,?,10µM*!,?,2%,-23%,?
CN(CC(=O)Nc1ccc(Cl)cc1)C(=O)c1cccc(S(=O)(=O)N2CCN(Cc3ccccc3)CC2)c1,-24%,?,11µM*,22µM*,-13%,-18%

# Screening data from PubChem BioAssay.
